According to PubChem BioAssay (NCATS):
Records with an inconclusive call do not appear. Entries that show only a call come without a potency. Calls of active or inactive are those of the source. Calls come from the whole dose curve; as a rule, active = well fitted inhibition curve with a large enough effect; inconclusive = small, poorly fitted or top-dose-only effect; inactive = no such curve, though single readings can be large or run the other way.

Assay: S16 Schwann cell PMP22 intronic element firefly luciferase assay (AID 624032); note: nearly all actives have a fitted effect of over 30% in size
Conditions: S16 rat Schwann cells, PMP22 element FLuc, 24 h; series mostly up to 57.5 µM
Text: Charcot-Marie-Tooth-Association [CMTA]
National Center for Advancing Translational Sciences [NCATS]
Charcot-Marie-Tooth (CMT) disease was first characterized by Jean-Martin Charcot and Pierre Marie in France and, independently, by Howard Henry Tooth in England in 1886. CMT is one of the most common inherited neurological diseases, affecting approximately 1 in 2,500 Americans. […] The most prevalent type of CMT is known as CMT1A and caused by a duplication of the PMP22 gene which leads to over-expression of this protein. PMP22 is a glycosylated intrinsic membrane protein accounting for 2-5% of the myelin protein content, and its over-expression results in demyelination and subsequently axonal loss.
A pair of cellular transcription-based assays was developed in the S16 rat Schwann cell lines (Hai, M., et al., 2002) stably transfected with orthogonal reporters - firefly luciferase (Fluc) and beta-lactamase (beta-Lac) - whose expression is driven by an intronic regulatory element of the PMP22 gene (Jones, E.A., et al., 2011) to recapitulate endogenous expression of PMP22. The current assay employs Fluc to report on PMP22 expression. A comprehensive library of approved drugs, the NCGC Pharmaceutical Collection (Huang, R., et al., 2011), was screened in the cross-validating platform of the orthogonal reporter assays to identify drug modulators inhibitory towards PMP22 expression.
A set of counter-screens was devised to address non-specific activity of the library. An ATP-dependent CellTiter-Glo assay (developed by Promega Corp) was utilized to control cell viability. In addition, biochemical Fluc enzyme assay was performed to assess direct inhibition of the Fluc enzymatic activity.
Hai, M., Muja, N., DeVries, G.H., Quarles, R.H. and Patel, P.I. Comparative analysis of Schwann cell lines as model systems for myelin gene transcription studies. J Neurosci Res, 2002. 69(4): pp 497-508
Huang, R., Southall, N., Wang, Y., Yasgar A., Shinn P., Jadhav, A. , Nguyen, D.-T. and Austin, C.P., The NCGC pharmaceutical collection: a comprehensive resource of clinically approved drugs enabling repurposing and chemical genomics. Sci Transl Med, 2011. 3(80): p. 80ps16.
S16 Schwann cell PMP22 intronic element firefly luciferase assay
The FLuc-expressing S16 cells were seeded in white solid 1536-well plates at between 500-750 cells/4uL in DMEM medium containing 10% FBS, w/o phenol red. After overnight incubation at 37 degree Celsius/5% C02, 23 nL of compounds or DMSO were delivered to each well using a pin tool, followed by 24h-incubation at 37 degree Celsius/5% C02. Then 4 uL ONE-Glo luminescent substrate mix (Promega) was added to each well. Luminescence was measured on a ViewLux plate reader (Perkin Elmer). The % activity was determined by normalizing to the average readings of PTC124 (a positive control) - treated cells relative to DMSO-treated cells (0% Activity). The concentration-effect curves were then classified based on curve quality (r2), response magnitude and degree of measured activity.
Potency is the fitted concentration of half-maximal effect.

Compound | Potency
CC(=O)Nc1ccc(C(=O)O)cc1 | inactive
CCc1nnc(NS(=O)(=O)c2ccc(N)cc2)s1 | inactive
CCN(CC)CCc1nc(-c2ccccc2)no1 | inactive
Cc1cc(C)nc(NS(=O)(=O)c2ccc(N)cc2)n1 | inactive
CCN(CC)CC1CCCCN1CC(=O)N1c2ccccc2C(=O)Nc2cccnc21 (stereo not given) | inactive
Cc1c(I)c(=O)n(-c2ccccc2)n1C | inactive
CCCCCCCC(=O)OCC(COC(=O)CCCCCCC)OC(=O)CCCCCCC | inactive
O=C1C(c2[nH]c3ccccc3c2O)=Nc2ccccc21 | inactive
CC(=O)Nc1ccc(OCCOCCOc2ccc(NC(C)=O)cc2)cc1 | inactive
O=C(CN1CCNCC1)NC1CCCCC1 | inactive
Nc1ccc(S(=O)(=O)c2ccc(N)cc2)cc1 | inactive
Cc1cc(OI)c(C(C)C)cc1-c1cc(C(C)C)c(OI)cc1C | inactive
CC(C)CCCC(C)CCCC(C)CCCCC(C)CCCC(C)CCCC(C)C (stereo not given) | inactive
CCCC(O)C(CC)CO (stereo not given) | inactive
CCOc1cc(NC(C)=O)ccc1C(=O)OC | inactive
O=C(O)c1cc(=O)c2ccccc2o1 | inactive
NS(=O)(=O)c1cc(-c2nn[nH]n2)c(NCc2cccs2)cc1Cl | inactive
O=C1CC[C@@H](C(=O)O)N1 | inactive
CC(C(=O)O)c1ccc2c(c1)Cc1cccnc1O2 (stereo not given) | inactive
Cc1ncc(CO)c(CN)c1O | inactive

Compound | Potency
Cc1cc(NC(=O)C2=C(O)c3ccccc3S(=O)(=O)N2C)no1 | inactive
CC(=O)Nc1ccccc1 | inactive
C[C@@H]1O[C@@H](OC[C@H]2O[C@@H](Oc3c(-c4ccc(O)c(O)c4)oc4cc(O)cc(O)c4c3=O)[C@H](O)[C@@H](O)[C@@H]2O)[C@H](O)[C@H](O)[C@H]1O | inactive
Nc1ccc(C(=O)Oc2ccccc2)c(O)c1 | inactive
Cc1c(NC(=O)c2cccnc2)c(=O)n(-c2ccccc2)n1C | inactive
O=C(O)Cc1cn(-c2ccccc2)nc1-c1ccc(Cl)cc1 | inactive
CC[N+](CC)(CC(=O)Nc1c(C)cccc1C)Cc1ccccc1 | inactive
O=C(O)Cn1c(C(=O)Nc2nc(-c3ccccc3Cl)cs2)cc2ccccc21 | inactive
CC(C)C[C@@H](N)C(=O)O | inactive
O=C(O)c1ccc[n+]([O-])c1 | inactive
O=c1[nH]c(=O)c2ccccc2o1 | inactive
COc1cc(C(=O)NCCCCCC(=O)O)cc(OC)c1OC | inactive
O=C(O)CCC(=O)O | inactive
CCc1cccc(CC)c1NC(=O)CN(CC(=O)O)CC(=O)O | inactive
O=C(OOC(=O)c1ccccc1)c1ccccc1 | inactive
CCCCCC(N)=O | 14.4 µM (active)
CN1C[C@@H]2C[C@H]1CN2c1cc2c(cc1F)c(=O)c(C(=O)O)cn2C1CC1 | inactive
COc1ccccc1OC(=O)Oc1ccccc1OC | inactive
COC(=O)c1ccc(O)cc1 | inactive
OC[C@@H](O)[C@@H](O)[C@H](O)[C@H](O)CO | inactive
